High-throughput results as filed in PubChem BioAssay.
Rows were chosen to be rich in hits. Some 20% of all compounds tested hit in one or more screens of this group.
Cycloheximide cs: counter-screen hit for Shiga toxin inhibitors, cycloheximide. cell reporter, cycloheximide protein synthesis inhibition counterscreen. max response, %. 300,000 compounds, 12% hits; in the data active = max response mostly above about 13%, no sharp cut-off; inactive = mostly below about 14%; note: read at 38.3 µM for the half of the compounds with a filed dose
HCMV inh: human cytomegalovirus inhibition. HFF cells, HCMV-luciferase reporter, 72 h; hits give low values. activity change, negative = inhibition, % at 57.5 µM. 410,000 compounds, 4.5% hits. AID 1259415; in the data active = activity change below about -60%; inconclusive = no clear call, values can overlap the other calls; inactive = above about -39%
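Human foreskin fibroblasts infected with luciferase-reporter HCMV at MOI 1 PFU/cell, compounds at two doses. Luciferase measured 72 h post infection; normalized to buffer-only basal and Salinomycin (10uM) controls.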
Shiga toxin inh: Shiga toxin inhibition; Vero cells, Shiga toxin protein synthesis inhibition reporter; inhibition, % at 38.7 µM; 290,000 compounds, 9.2% hits; AID 2315; in the data active = inhibition mostly above about 28%, no sharp cut-off; inactive = mostly below about 43%
Pf growth 96h: P. falciparum growth inhibition at 96 hour, primary screen for plastid delayed-death inhibitors; Potency, µM (series often up to 28.7 µM), hits mostly inhibitors; AID 504834; P. falciparum luciferase reporter growth, 96 h; 320,000 compounds, 6.9% hits
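Two-generation exposure (96 h) targets delayed-death phenotype. Reporter parasites carrying integrated firefly luciferase, in red cells at 2% hematocrit and 0.05% parasitemia final, kept at 37 C, 5% CO2; luminescence loss indicates inhibition.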
Pf growth 48h: P. falciparum growth inhibition at 48 hours (one generation); Potency, µM (titrated, usually from 28.7 µM), actives largely listed as inhibitors; P. falciparum luciferase growth in erythrocytes, 48 h; 310,000 compounds, 5.9% hits
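Erythrocytes infected with P. falciparum carrying an integrated firefly luciferase reporter (2% hematocrit, 0.1% parasitemia final) were exposed to compounds in RPMI 1640 with 0.5% Albumax at 37 C, 5% CO2. Growth inhibition was scored as reduced luminescence.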
Of the large screens only hits and unclear results are named; the others gave an inactive call; ! = a repeat was not active. Unless noted, calls come from the whole dose curve; as a rule, active = well fitted inhibition curve with a large enough effect; inconclusive = small, poorly fitted or top-dose-only effect, or another doubt; inactive = no such curve, though single readings can be large or run the other way.

O=C(Nc1nc2ccc([N+](=O)[O-])cc2s1)c1ccco1	Cycloheximide cs 27
Cc1ccc(OCc2ccc(C(=O)O)o2)c([N+](=O)[O-])c1	Cycloheximide cs 13
Cc1ccc(-c2cc(C(=O)NCCc3ccccc3)c3c(-c4ccc(C)cc4)[nH]nc3n2)cc1	none (no result: Cycloheximide cs, Shiga toxin inh, Pf growth 96h, Pf growth 48h)
CCCCC(=O)N1c2ccccc2C(C)(c2ccccc2)CC1(C)C (stereo not drawn)	none (no result: Cycloheximide cs, Shiga toxin inh, Pf growth 96h, Pf growth 48h)
O=C(Nc1cccc(Cl)c1)Nc1ccccc1-n1ccnc1	Pf growth 96h 12µM, Pf growth 48h inconclusive
CC(C)(C)C1CCc2c(C(=O)NNC(=O)CCC(=O)O)csc2C1 (stereo not drawn)	HCMV inh inconclusive
O=c1cc(NS(=O)(=O)c2ccccc2)nc(SCc2ccc(Cl)cc2)[nH]1	Pf growth 96h inconclusive, Pf growth 48h inconclusive
FC(F)(F)c1cccc(/C=N/NC(=S)NC2CCCCC2)c1	HCMV inh -95.1, Pf growth 96h inconclusive, Pf growth 48h inconclusive
COc1ccccc1C(=O)Nc1nc(-c2cccs2)c(NC(C)=O)s1	Cycloheximide cs 30, Shiga toxin inh 57
COc1cc2c(cc1OC)CN(CC(=O)Nc1ccc(S(=O)(=O)N(C)C)cc1)CC2	Pf growth 96h inconclusive
CCc1cc(=O)oc2cc(C)cc(OCC(=O)NCC(O)c3ccccc3)c12 (stereo not drawn)	Pf growth 96h inconclusive, Pf growth 48h inconclusive
COc1ccccc1N1CCN(C(=O)c2oc3ccc(Br)cc3c2C)CC1	none
Cc1cccc(NC(=O)CSc2nc(NS(=O)(=O)c3ccccc3)cc(=O)[nH]2)c1	Pf growth 96h 10µM
CCSc1nc(=O)n(-c2ccccc2)c(C)c1C(C)=O	Cycloheximide cs 16, Shiga toxin inh 33
CSc1nc2ccc(NC(=O)c3cc4ccccc4o3)cc2s1	Cycloheximide cs 30, Shiga toxin inh 70
CCn1c(SCc2ccccc2)nnc1C1CCCCC1	Pf growth 96h 9.3µM, Pf growth 48h inconclusive
C[C@H]1CN([C@@H](C)CO)C(=O)c2cc(Br)cnc2O[C@@H]1CN(C)C(=O)CN(C)C	none (no result: Cycloheximide cs, Shiga toxin inh, Pf growth 96h, Pf growth 48h)
CCN(CC)CCCNc1nc(N)c([N+](=O)[O-])c(N2CCCCCC2)n1	Pf growth 96h 2.9µM
CCOc1ccc2[nH]c(=O)c(C(c3nnnn3CC3CCCO3)N3CCc4ccccc4C3)cc2c1 (stereo not drawn)	Pf growth 48h 10µM
CN(C)CCNC(=O)c1csc(Nc2cccc3ccccc23)n1	HCMV inh inconclusive, Pf growth 96h inconclusive, Pf growth 48h inconclusive (no result: Shiga toxin inh)
CC1=NNC(=O)C1CCC(=O)N/N=C/c1c(Cl)cccc1Cl (stereo not drawn)	Pf growth 96h inconclusive
COc1ccc(CCNC(=O)Cc2ccccc2)cc1OC	HCMV inh inconclusive (no result: Shiga toxin inh)
Cc1cc(Cl)ccc1OCC(=O)N1CCC(c2nc3ccccc3s2)CC1	none (no result: Cycloheximide cs, Shiga toxin inh, Pf growth 96h, Pf growth 48h)
C[C@H]1[C@@H](NC(=O)Nc2ccc(C#N)cc2)CC[C@@]23CCCN2C(=O)CCC[C@@H]13	none (no result: Cycloheximide cs, Shiga toxin inh, Pf growth 96h, Pf growth 48h)
CC1=NC(=O)C(N=Nc2cccc(O)c2)N1c1ccccc1 (stereo not drawn)	Cycloheximide cs 27.1, Shiga toxin inh 55.3 (no result: Pf growth 48h)
Cc1cccc(C(=O)OC(C)CN2CCOCC2)c1 (stereo not drawn)	Cycloheximide cs 28, Pf growth 96h 9.3µM
C/C(=N\NC(N)=S)C12CC3CC(CC(C3)C1)C2	HCMV inh -68.7, Pf growth 96h 5.22µM (no result: Pf growth 48h)
CC(Sc1ncccn1)C(=O)Nc1ccc2c(c1)OCO2 (stereo not drawn)	none (no result: Cycloheximide cs, Shiga toxin inh, Pf growth 96h, Pf growth 48h)
CCN1CCN(C(=S)c2ccc(-c3ccccc3)cc2)CC1	HCMV inh -81, Pf growth 96h inconclusive
COc1ccc(/C=N/Nc2nc(-c3cccc(S(=O)(=O)N4CCCC4)c3)cs2)c(OC)c1	HCMV inh -65, Pf growth 96h inconclusive, Pf growth 48h 13µM
CCN1CCN(c2cc(C)c3cc(NC(=S)N4CCCC(C)C4)ccc3n2)CC1 (stereo not drawn)	Cycloheximide cs 32.7, HCMV inh -71.2, Shiga toxin inh 61.6
CC(=O)Nc1ccc(NC(=O)c2csnn2)cc1	none (no result: Cycloheximide cs, Shiga toxin inh, Pf growth 96h, Pf growth 48h)
CC12CCC(=O)N1C(C(=O)Nc1cc(C(F)(F)F)ccc1N1CCCCC1)CS2 (stereo not drawn)	Pf growth 96h inconclusive, Pf growth 48h 9.3µM (no result: Cycloheximide cs, Shiga toxin inh)
COc1cc2c(cc1NC(=O)CCCN1C(=O)CCC1=O)oc1ccccc12	Cycloheximide cs 36, Shiga toxin inh 79
CCCCCc1nc2c(c(=O)c3ccccc3n2C)c(=O)n1C1CCCCCC1	HCMV inh inconclusive, Pf growth 96h 11.7µM, Pf growth 48h inconclusive
CN(C)C(=O)Cn1c(SCC(=O)NCc2ccc3c(c2)OCO3)nc2ccccc21	none
COc1ccc(S(=O)(=O)N2CCc3ccccc32)cc1C(=O)OCc1nnc(-c2ccccc2)o1	none (no result: Pf growth 96h, Pf growth 48h)
COc1cccc(-c2nc(-c3ccccn3)no2)c1OC	Cycloheximide cs 37.3, Shiga toxin inh 134.4
O=C(CC12CCC(CC1)C2)NCc1ccc2c(c1)OCO2	Cycloheximide cs 25.6, Shiga toxin inh 43.9, Pf growth 96h inconclusive
COc1ccc(N(CC(=O)NCc2ccco2)S(=O)(=O)c2ccc(OC)c(OC)c2)cc1	Pf growth 96h 14.7µM (no result: Pf growth 48h)
COC(=O)c1cccc(NC(=O)CN2CCOCC2)c1	Pf growth 96h 10µM
O=C(CN1C(=O)c2ccccc2S1(=O)=O)NCCc1ccc(F)cc1	none (no result: Cycloheximide cs, Shiga toxin inh, Pf growth 96h, Pf growth 48h)
Cc1c(N(CC(=O)O)S(=O)(=O)c2ccccc2)c(=O)n(-c2ccccc2)n1C	Pf growth 96h 4.7µM
CCN(CC)c1ccc(S(=O)(=O)N2CCCCC2)cc1NC(=O)C1CSC2(C)CCC(=O)N12 (stereo not drawn)	Pf growth 96h inconclusive, Pf growth 48h 12µM (no result: Cycloheximide cs, Shiga toxin inh)
COc1ccc(C2c3cc(OC)c(OC)cc3CCN2C(=O)c2ccccc2Br)cc1OC (stereo not drawn)	Pf growth 96h inconclusive, Pf growth 48h 12µM
CC(C)(C)n1cnc2cc(NC(=O)c3cccs3)ccc21	Cycloheximide cs 34, Shiga toxin inh 104
Cn1c(=O)[nH]c2nnc(-c3ccc(Cl)c(Cl)c3)nc2c1=O	Cycloheximide cs 25.5, Shiga toxin inh 50.3, Pf growth 96h 1.65µM, Pf growth 48h inconclusive
c1ccc(-c2nnc(-c3ccccc3)nn2)cc1	Cycloheximide cs 51, Shiga toxin inh 91, Pf growth 96h inconclusive, Pf growth 48h inconclusive
Nc1cc(N)cc(C(=O)OCC(=O)Nc2cc(S(=O)(=O)N3CCCCC3)ccc2Cl)c1	Pf growth 96h inconclusive
Cc1cc(=O)oc2cc(NC(=O)[C@H](CCCCN)NC(=O)[C@H](CC3CCCCC3)NC(=O)OCC3c4ccccc4-c4ccccc43)ccc12	none (no result: HCMV inh, Pf growth 96h, Pf growth 48h)
Brc1cccc(OCCSc2ncccn2)c1	Cycloheximide cs 33, Shiga toxin inh 44
O=C(Nc1cccc(F)c1)/C(=C\c1ccco1)NC(=O)c1ccco1	Pf growth 96h inconclusive
Cc1cccc(-c2noc(-c3ccoc3C)n2)c1	Cycloheximide cs 34.8, Shiga toxin inh 100.4
COC(=O)c1cc2c(ccn2-c2ccc(F)cc2)n1Cc1ccc(OC(C)=O)cc1	Cycloheximide cs 59, Shiga toxin inh 122, Pf growth 96h inconclusive, Pf growth 48h inconclusive
O=C(c1ccc(N2CCCCC2)c([N+](=O)[O-])c1)N1CCN(S(=O)(=O)c2ccccc2)CC1	Pf growth 96h inconclusive, Pf growth 48h 11.7µM (no result: Cycloheximide cs, Shiga toxin inh)
